Measured values published in PubChem BioAssay (NCATS).
Several values for one entry are separate records, joined by “and”; a condition that tells them apart may be missing. Identical values can stand only once. Values without a mark were called inactive. Where a call stands in place of a potency, no number is given. Activity calls are given as the source filed them. The call rests on the fitted dose curve; in most records, active means well fitted activation curve with a large enough effect; inconclusive means small, poorly fitted or top-dose-only effect; inactive means no such curve, though single readings can be large or run the other way.

The molecules below were run against Cytochrome P450 3A4 (Homo sapiens) (UniProt P08684) (assay: qHTS Assay for Activators of Cytochrome P450 3A4 (AID 885; further: nearly all actives have a fitted effect of over 65% in size)). Conditions: recombinant CYP3A4, Luciferin-PPXE luminescence, 60 min; series mostly up to 57.1 µM.
Procedure, shortened: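 Human CYP3A4 (20 nM) with Luciferin-PPXE at 25 uM (its KM) in 200 mM KPO4; 10 min compound preincubation, then NADPH regeneration and 60 min reaction at RT. Luciferin read by luminescence; normalized to 57 uM ketoconazole full inhibition.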

Cytochrome P450 3A4 (Homo sapiens), sequence (P08684 whole entry, looked up): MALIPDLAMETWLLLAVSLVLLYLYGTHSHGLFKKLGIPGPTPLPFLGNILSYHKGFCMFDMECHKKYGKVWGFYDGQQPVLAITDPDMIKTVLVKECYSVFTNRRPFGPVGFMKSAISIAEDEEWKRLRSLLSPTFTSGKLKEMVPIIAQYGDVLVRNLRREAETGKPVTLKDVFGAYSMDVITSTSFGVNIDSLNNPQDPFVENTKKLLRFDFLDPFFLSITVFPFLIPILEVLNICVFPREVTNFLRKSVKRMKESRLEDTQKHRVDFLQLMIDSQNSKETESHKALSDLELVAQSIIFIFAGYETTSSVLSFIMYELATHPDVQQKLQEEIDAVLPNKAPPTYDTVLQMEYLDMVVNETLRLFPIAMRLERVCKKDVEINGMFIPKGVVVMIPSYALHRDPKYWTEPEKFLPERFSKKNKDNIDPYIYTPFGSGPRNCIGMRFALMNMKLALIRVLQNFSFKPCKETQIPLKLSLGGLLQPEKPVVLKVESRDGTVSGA

Compound | activity change, positive = activation | Potency
COC(=O)NC(/C(C(=O)OC)=C(\C)NCc1ccccc1)c1cccs1 (configuration not stated) | -35.9% [at 11.4 µM] | –
CO[C@H]1COC(=O)CCC[C@@H](C)[C@H](OC)COC(=O)[C@H]2CCCN2C(=O)C/C=C\[C@@H]1C | -30.7% [at 11.4 µM] | –
O=C1[C@H]2[C@H]3[C@H](O)[C@H](O)C/C(=N/OC[C@@H](O)COCc4ccco4)[C@H]3CC[C@@H]2C(=O)N1c1cccc(Oc2ccccc2)c1 | -40.2% [at 11.4 µM] | –
CC(C)(C)N1C(=O)[C@H]2[C@H]3[C@H](O)[C@H](O)C/C(=N/OC[C@@H](O)COCc4ccco4)[C@H]3CC[C@@H]2C1=O | -30.9% [at 11.4 µM] | –
CC(C)=NO[C@@H](C)c1cc(-c2c(C)cc(C)cc2C)no1 | -45% [at 11.4 µM] | –
c1ccc(C2[C@H]3CN(CC4CCCCC4)[C@H](c4ccccc4)C34CC2(c2ccccc2)C4)cc1 (some centres not stated) | – | inactive
CN1C[C@@H]2C(c3ccccc3)C3(c4ccccc4)CC2(C3)[C@H]1c1ccccc1 (some centres not stated) | – | inactive
COC(=O)[C@@H]1C[C@H]2CC[C@H](O)C[C@H]2N1Cc1ccc(C)s1 | – | inactive
COC(=O)c1cccc(C23CC4(C2)[C@H](CN(Cc2ccc(C(F)(F)F)cc2)[C@@H]4c2ccccc2)C3c2ccc(Cl)nc2)c1 (some centres not stated) | – | inactive
C[C@@H](c1ccccc1)N1C(=O)[C@H]2[C@H]3[C@H](O)[C@H](O)C/C(=N/OCc4ccccc4)[C@@H]3CC[C@@H]2C1=O | -50% [at 11.4 µM] | –
CCC1=C2CC[C@H]3C(=O)NC(=O)[C@H]3[C@H]2[C@@]2(C)C(=O)N(CC3CC3)C(=O)N2C1=O | – | inactive
CO[C@H]1COC(=O)C/C=C\[C@H](C)[C@@H](OC)COC(=O)[C@H](C)COC(=O)C/C=C\[C@@H]1C | -33.7% [at 11.4 µM] | –
O=C1[C@@H]2[C@H]3[C@H](O)[C@H](O)C/C(=N/OCc4ccccc4)[C@H]3CC[C@H]2C(=O)N1c1ccc(F)cc1F | -34.3% [at 11.4 µM] | –
CCC1=C(OC(=O)N(CC)CC)N2C(=O)OC(=NCCOC)[C@]2(C)[C@H]2C1=CC[C@H]1C(=O)NC(=O)[C@H]12 | – | inactive
O=C1[C@H]2[C@H]3[C@H](O)[C@H](O)C/C(=N/OC[C@@H](O)COCc4ccco4)[C@H]3CC[C@@H]2C(=O)N1Cc1ccccc1 | -57.9% [at 11.4 µM] | –
Clc1ccc(C2[C@H]3CN(CC4CCCCC4)[C@H](c4ccccc4)C34CC2(c2ccccc2)C4)cn1 (some centres not stated) | – | inactive
COC(=O)c1cccc(C23CC4(C2)[C@H](CN(Cc2ccc(-c5ccccc5)cc2)[C@@H]4c2ccccc2)C3c2ccccc2)c1 (some centres not stated) | – | inactive
CC(=O)OC[C@@H]1O[C@H](C/C=N\O[C@@H](C)CN2CCCc3nc(C)c(C)cc32)C=C[C@@H]1OC(C)=O | -35.5% [at 11.4 µM] | –
CCC1=C2CC[C@H]3C(=O)N(CC(=O)OC)C(=O)[C@H]3[C@H]2[C@@]2(C)C(=O)N(CC3CC3)C(=O)N2C1=O | – | inactive
FC(F)(F)c1ccc(C2[C@H]3CN(Cc4ccc(-c5ccccc5)cc4)[C@H](c4ccccc4)C34CC2(c2ccccc2)C4)cc1 (some centres not stated) | – | inactive
CCC1=C2CC[C@H]3C(=O)N(CC(=O)OC)C(=O)[C@H]3[C@H]2[C@@]2(C)C(=NCC(=O)OC)OC(=O)N2C1=O | – | inactive
CO[C@H]1COC(=O)C/C=C\[C@@H](C)COC(=O)[C@@H](CCSC)NC(=O)C/C=C\[C@@H]1C | -36.9% [at 11.4 µM] and -35.4% [at 11.4 µM] | –
C[C@@H](c1ccccc1)N1C(=O)[C@H]2[C@H]3[C@H](O)[C@H](O)C/C(=N/OCc4ccccc4)[C@H]3CC[C@@H]2C1=O | -40.9% [at 11.4 µM] | –
COC(=O)C/C=C\[C@@H](C)[C@@H](CO)NS(=O)(=O)c1ccc(C)cc1 | -37.6% [at 11.4 µM] | –
COC(=O)[C@@H]1C[C@@H]2CC[C@@H](O)C[C@@H]2N1Cc1ccc(N2CCN(C)CC2)cc1 | – | inactive
COC(=O)[C@@H]1C[C@@]2(O)[C@H](O)[C@H](O)[C@H](O)C[C@H]2N1Cc1c(F)cccc1Cl | – | inactive
c1ccc(-c2ccc(CN3C[C@@H]4C(c5ccccc5)C5(c6cccnc6)CC4(C5)[C@H]3c3ccccc3)cc2)cc1 (some centres not stated) | – | inactive
